In PubChem BioAssay (NCI) one finds growth data, which are given here for 34 compounds.

Structures are written as SMILES. Values joined by “and” are separate entries in the source; they are usually repeats but may differ in a detail not shown here. Equal entries are not always repeated. Compounds without any hit were thinned out: in the full panel of roughly 83,000, 20% have a hit.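 Testing used 96-well plates and a 48-hour single-concentration exposure. Example: -40 means 40% of the starting cells died.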 Active and inactive are the calls of the source. The calls were made as follows: active = growth percent below 10; inactive = the rest.

For the experiment, the system named is MDA-MB-468 breast. Nature of the experiment: NCI-60 one-dose screen, 48 h (100 = growth as untreated, 0 = no growth, -100 = all killed). The settings on record: 10 µM unless noted.
Consider `CC(C)C1=NOC(=O)C1=Cc1cn(-c2ccccc2)nc1-c1ccc(Br)cc1`, for which the growth was 92.2% (inactive).

As to `COC(=O)CNC(=O)C(=O)c1c(O)c(O)c(C(C)C)c2cc(C)c(-c3c(C)cc4c(C(C)C)c(O)c(O)c(C(=O)C(=O)NCC(=O)OC)c4c3O)c(O)c12`, the growth was 15.8% (inactive).

For the compound `C/C(=C(\c1ccc(O)cc1)c1ccc(OCCN2CCCCCC2)cc1)c1ccc(Cl)cc1`, the growth is -88% (active).

Regarding `O=C(O)c1ccccc1Oc1cc(-c2ccco2)nc(OCCN2CCOCC2)n1`, the growth was 105% (inactive).

Consider `O=C(CC1(O)C(=O)Nc2ccc(Br)cc21)c1ccc(Cl)cc1` (centres undefined), for which the growth is 100% (inactive).

Turning to `O=C(CN1CCOCC1)Nc1ccc2ncnc(Nc3ccc(Oc4cccc(C(F)(F)F)c4)c(Cl)c3)c2c1`, the growth is -7.54% (active).

On to `Oc1ccc(CSc2nnc(-c3ccc(Oc4ccccc4)cc3)o2)c2cccnc12`, for which the growth is 30.7% (inactive).

Take `Cc1nc(Nc2ccc(N)cc2)c2ccccc2n1`: the growth is 86.9% (inactive).

`COc1ccc2[nH]cc(-c3nc(-c4c[nH]c5c(Cl)nccc45)cs3)c2c1`: the growth is 34.1% (inactive).

Regarding `Cc1ccc(C2CC(c3ccc(Nc4nc(NCCO)nc(Nc5ccc(Cl)cc5)n4)cc3)=Nc3c(N)nc(N)nc3N2)cc1` (centres undefined), the growth is -80% (active).

For the compound `CCN(CC)S(=O)(=O)c1cccc(-c2ccc3c(NC(=O)C4CC4)n[nH]c3c2)c1`, the growth is 6.55% [6.25 µM] (active).

Take `N#CC1=C(N)Oc2c(c(N)nn2-c2ccccc2)C1c1ccc(Cl)cc1` (centres undefined): the growth is 117% (inactive).

Take `Fc1ccc([I+]c2ccc(F)cc2)cc1`: the growth is 30% (inactive).

With `CCS/C(Nc1ccccc1)=C(\C#N)C(=O)N/N=C/c1ccc(Cl)cc1Cl`, the growth is 19.6% (inactive).

Turning to `Oc1ccc(O)cc1`, the growth is 96.7% (inactive).

For `CC(=O)N[C@H](C(=O)N[C@@H](CCCNC(=N)N)C(=O)N[C@@H](CCCCN)C(=O)N[C@@H](CCCNC(=N)N)C(=O)N[C@]1(C)CCCCCC/C=C\CCC[C@@](C)(C(=O)N[C@@H](CCCNC(=N)N)C(=O)N[C@@H](CCC(=O)O)C(=O)N[C@@H](CC(C)C)C(=O)N[C@H](C(=O)N[C@@H](CCC(=O)O)C(N)=O)C(C)C)NC(=O)[C@H](CCC(N)=O)NC(=O)[C@H](CC(C)C)NC(=O)[C@H](CC(C)C)NC(=O)[C@H](CCCNC(=N)N)NC(=O)[C@H](CCCNC(=N)N)NC(=O)[C@H](CC(C)C)NC1=O)C(C)C`, the growth was 20.5% (inactive).

In the case of `Cc1cc(C)n(CC(=O)Nc2ccc(-c3nc4ccccc4s3)cc2)n1`, the growth was -3.57% (active).

Take `Cn1c2ccc(Cl)cc2c2nn(C(=O)c3ccccc3)c(=O)nc21`: the growth was 103% (inactive).

Turning to `CN1CCN(c2ccc(/C=N/Nc3nc4ccccc4c(=O)n3-c3ccccc3)cc2)CC1`, the growth was 90.8% (inactive).

On to `Nc1ncc(-c2ccc3ncnc(N4CCc5cc(F)c(Cl)cc54)c3c2)cc1CO`, for which the growth is -39.8% (active).

As to `COc1cc(C(=O)Nc2cc(O)c(CC=C(C)C)c(O)c2)cc2c1O[C@]1(C)CC[C@@H](O)C(C)(C)[C@H]1C2`, the growth was 36.3% (inactive).

In the case of `O=C(Cn1nnc([N+](=O)[O-])n1)c1ccccc1`, the growth was 99.2% (inactive).

As for `O=[N+]([O-])c1cccc2ccc(N/N=C/c3ccccc3O)nc12`, the growth is 4.06% (active) and 89.3% (inactive).

Take `COc1ccc(C(=O)c2cc(OC)c(OC)c(OC)c2OC)cc1O`: the growth is 29.7% (inactive).

As to `CCN(CC)c1ccc2cc(C(Nc3ccc(C)cc3)c3nnnn3C(C)(C)C)c(=O)oc2c1` (centres undefined), the growth was 105% (inactive).

In the case of `Cn1c(SC(C(=O)Nc2ccc(F)cc2)c2ccccc2)nc2ccccc2c1=O` (centres undefined), the growth is 99.6% (inactive).

For `CS(=O)(=O)c1nsc(N)n1`, the growth was 109% (inactive).

On to `C=C1C(=O)O[C@H]2[C@H]1CC/C(COC(=O)NCc1[nH]nc3ccccc13)=C\CC[C@@]1(C)O[C@@H]21`, for which the growth is 20.4% (inactive).

In the case of `O=C(Nc1cccc(Cl)c1)c1cc(Cl)ccc1O`, the growth was -1.28% (active).

Regarding `O=S(=O)(Nc1ccsc1-c1nc(-c2ccccc2)no1)c1cc(Cl)cc(Cl)c1`, the growth was 88.6% (inactive).

On to `CSc1ccc2c(c1)N(CCC1CCCCN1C)c1ccccc1S2` (centres undefined), for which the growth was -10.2% (active).

`O=C(NCc1ccccc1)Nc1ccccc1CNc1nc(Nc2ccc(OCCN3CCCC3)cc2)ncc1Cl`: the growth is 74.5% (inactive).

With `Cc1cccc(N2CCN(C(=S)c3ccc4c(c3)OCO4)CC2)c1`, the growth was -37.6% (active).

Consider `Nc1ccc(Cl)c(S(=O)(=O)O)c1`, for which the growth is 99.3% (inactive).
